# Compound activity: PubChem BioAssay, several laboratories
# CYP2C9 activ = activators of human CYP2C9 | P11712 | activation factor at 5 µM | 96,000 compounds, 1.4% hits | AID 1024 | recombinant CYP2C9, luciferin-H conversion, luminescence; stronger effect = higher value; factor 1 = untreated enzyme, 0 = blocked;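 active means activation factor of 2 or more for CYP2C9 at a 5 µM dose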;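 further: 0 = sulfaphenazole-blocked wells and 1 = vehicle-only wells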
# Cav3 T inh = human Cav3.2 channel inhibition, primary screen; AID 449739; Cav3.2-expressing cells, Fluo-4 calcium fluorescence FDSS; stronger effect = lower value; O95180; B-score at 10 µM; 100,000 compounds, 4% hits;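 active means single-dose well whose peak fluorescence ratio is a statistical outlier from its plate by either plate-standardised score or position-corrected B-score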
# CYP2C9 inhib = inhibitors of human CYP2C9; P11712; CYP2C9 Supersomes, luciferin-H conversion, luminescence; inhibition, % at 5 µM; 96,000 compounds, 20% hits;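 active means blocking of liver enzyme CYP2C9 beyond about 50% at 5 µM, limit read from the data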
# CYP2C19 inhib = human CYP2C19 inhibition | P33261 | CYP2C19 Supersomes, luciferin-H EGE luminescence, 30 min | inhibition, % at 5 µM | 96,000 compounds, 21% hits;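 active means CYP2C19 inhibition above a set limit at 5 µM in the primary screen, cut at about 50% in these data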;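 further: plate controls were negative control wells for no effect and 2.5 mM tranylcypromine positive control for full effect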
# Target sequence (P33261 whole entry, looked up): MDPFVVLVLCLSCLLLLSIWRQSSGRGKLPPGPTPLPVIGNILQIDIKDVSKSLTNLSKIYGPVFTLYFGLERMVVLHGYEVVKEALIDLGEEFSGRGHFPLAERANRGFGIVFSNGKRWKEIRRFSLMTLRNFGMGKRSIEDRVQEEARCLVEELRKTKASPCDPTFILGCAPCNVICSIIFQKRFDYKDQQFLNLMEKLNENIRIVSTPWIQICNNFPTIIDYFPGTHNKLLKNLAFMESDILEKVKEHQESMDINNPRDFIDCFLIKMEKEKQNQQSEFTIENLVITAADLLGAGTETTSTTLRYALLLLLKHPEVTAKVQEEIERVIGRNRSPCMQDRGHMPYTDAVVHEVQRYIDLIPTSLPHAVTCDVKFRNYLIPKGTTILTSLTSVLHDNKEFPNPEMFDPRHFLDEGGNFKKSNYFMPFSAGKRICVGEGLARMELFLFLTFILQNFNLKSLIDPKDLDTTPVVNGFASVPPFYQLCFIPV
# CYP2C19 activ = activators of human cytochrome P450 2C19 | P33261 | recombinant CYP2C19, luciferin-H EGE luminescence; stronger effect = higher value; 0 = fully inhibited enzyme, 1 = untreated enzyme | activation factor at 5 µM | 96,000 tested, under 10 active | AID 1025;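 active means activation factor of at least 2 at 5 µM in the primary screen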;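 further: 0 = wells with 2.5 mM tranylcypromine and 1 = vehicle-only wells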
# Numbers without * were called inactive; nt = no result given. In the library only some 27% were active in any assay of this set; here they are far more common.
SMILES,CYP2C9 activ,Cav3 T inh,CYP2C9 inhib,CYP2C19 inhib,CYP2C19 activ
Clc1cccc(NCc2nnc(SCc3ccccc3)o2)c1,0.2,-2.3,83*,82*,0.2
CNC(=O)c1cc(Nc2nnc(C)c3ccccc23)ccc1OC,1,-3.3,1,-24,1.2
CN(C)C(CNS(=O)(=O)c1ccc(F)cc1)c1cccnc1 (stereo unspecified),1,0.21,3,24,0.8
Cc1ccc2oc(=O)n(CCOc3ccccc3Cl)c2c1,1.1,-0.051,-8,-5,1.1
COC(=O)CC1SC(=O)NC1=Nc1cccc(C)c1 (stereo unspecified),0.9,0.23,12,12,0.9
Cc1cc2c(C)c(C)c(=O)[nH]c2cc1N,1,0.36,0,5,0.9
CCOC(=O)c1cc2sc(C)cc2n1C(C)C(=O)OCC (stereo unspecified),0.5,-2.7,54*,95*,0
N#Cc1cc2c(nc1SCc1cccnc1)CCCCC2,0.5,-3.5,50,80*,0.2
CCn1cc(C(=O)N2CCOCC2)c(=O)c2cc(S(=O)(=O)N(C)C)ccc21,1,-1.2,-2,-1,1
CC(C)(C)c1ccc(C(=O)Nc2nonc2-c2nc3ccccc3[nH]2)cc1,0.9,-1.3,10,14,0.9
Cc1nc2scc(-c3ccc(Cl)cc3)c2c(=O)o1,0.8,-1.8,22,5,0.9
COc1ccc(Cl)cc1C(=O)Nc1cc(=O)n(C)c(=O)n1C,nt,-0.84,nt,nt,nt
COc1ccccc1-c1c(C)nn2c(N3CCC(C(N)=O)CC3)cc(C)nc12,1,0.92,-1,-3,1
O=C(CSc1nc2ccccc2[nH]1)Nc1cc(C(F)(F)F)ccc1N1CCOCC1,0,-6.9*,99*,99*,0
O=C(Cn1ncc2c(=O)oc3ccccc3c21)N(Cc1ccco1)C1CCCCC1,nt,-0.95,nt,nt,nt
Cc1nc(N2CCOCC2)c(C#N)c(C)c1Br,0.8,-0.24,20,56*,0.4
COC(=O)c1cn(CC(=O)N2CCCCCC2)c2ccccc12,0.8,-0.8,23,92*,0.1
CC(CCc1ccccc1)NC(=O)CSc1nc(N)cc(N)n1 (stereo unspecified),0.8,-0.65,22,56*,0.4
COc1ccc(NS(=O)(=O)c2cccc(-c3nnc4n3CCCCC4)c2)cc1,0.2,-0.035,82*,44,0.6
CCOc1ccc(OCCCCNCCN)cc1,1,nt,4,6,0.9
CCN1CCN(C(=O)C2CCC(CNS(=O)(=O)c3ccccc3)CC2)CC1 (stereo unspecified),1.4,0.013,-41,-24,1.2
OCCCn1c(C(CO)Nc2nc(-c3ccc(Cl)cc3)cs2)nc2ccccc21 (stereo unspecified),nt,-0.65,nt,nt,nt
O=C(CS(=O)CC(=O)N(CC(=O)NC1CCCC1)C1CCCCC1)Nc1ccc(F)cc1 (stereo unspecified),0.4,-0.21,57*,8,0.9
CC1(C(=O)Nc2nnc(SCc3ccccc3)s2)Cc2ccccc2C(=O)O1 (stereo unspecified),0.2,-2.9,79*,15,0.9
CCCC[n+]1ccn(-c2nc3ccccc3nc2[N-]S(=O)(=O)c2ccc(C)cc2)c1,0.3,nt,72*,25,0.7
SMILES,CYP2C9 activ,Cav3 T inh,CYP2C9 inhib,CYP2C19 inhib,CYP2C19 activ
C=CCN1c2ccccc2[C@]23C[C@@H](C(=O)OC)N(C(=O)c4cccs4)C2=NC(C(=O)OC)=C(C(=O)OC)[C@H]13,nt,-2.2,nt,nt,nt
Cc1ccc(C(=O)N2CCN3C(=O)c4ccccc4C23c2ccc(Cl)cc2)cc1 (stereo unspecified),0.6,-5*,38,86*,0.1
Cc1ccc(SCC(=O)Nc2cccc(-c3nnc(-c4ccco4)o3)c2)cc1,0.1,0.0021,91*,23,0.8
COC(=O)[C@@]1(Cc2ccc(OC)cc2)[C@H]2c3cc(C(=O)N4CCCC4)n(CCSCCO)c3C[C@H]2CN1C(=O)c1ccccc1,nt,-0.0088,nt,nt,nt
CCCOc1ccccc1Cn1c(=O)oc2ccc(C)cc21,0.2,-5.6*,84*,96*,0
CC(c1ccccc1)C1CC(=O)N(CC(=O)O)C1=O (stereo unspecified),0.9,-0.76,6,-1,1
COc1ccccc1N(CC(=O)NCCc1ccccc1)S(C)(=O)=O,0.8,0.42,18,38,0.6
CCCCn1nnnc1SCC(=O)NCc1ccccc1,0.9,0.52,13,42,0.6
CCOc1ccc(NS(=O)(=O)c2ccc(NC(C)=O)c(OC)c2)cc1,0.7,0.61,25,52*,0.5
O=C(Nc1cccc(C(F)(F)F)c1)C1CCN(S(=O)(=O)c2cnc[nH]2)CC1,0.2,-0.28,82*,55*,0.5
CCCC(=O)Nc1cnc(NC(=O)c2cccc(F)c2)cc1C,0.8,-1.3,23,68*,0.3
